Measured values from PubChem BioAssay.
For part of these data: Entries with a potency or affinity are not part of this list. Activity calls are given as the source filed them. Unless noted, the rule behind the calls is not given here.

How the values were obtained:
[1] = antimalarial activity against Dd2 strain (AID 2302;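 active = growth inhibition above 50% at the single 2 µM test dose, taken to imply half-maximal potency below 2 µM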;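 note: 0% = DMSO untreated growth and 100% = chloroquine plus artemisinin killed control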); details: P. falciparum Dd2 in RBCs, LDH growth readout, 72 h; at 2 µM; active compounds read high
[2] = HepG2 cytotoxicity, primary screen, cytotoxicity control for P. falciparum antimalarial project, cell-based, ATP luminescence (AID 2303;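 active = inhibition above 50%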;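 note: 0% = DMSO wells and 100% = digitonin-killed cells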); details: HepG2 viability, 24-48 h, at 10 µM, active compounds read high
[3] = target: L-lactate dehydrogenase (Plasmodium falciparum (isolate CDC / Honduras)) (UniProt Q27743); assay: PfLDH activity inhibition – cell lysate, 3D7 strain, counter-screen for P. falciparum growth inhibition project (AID 2304);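 note: 0% = vehicle and 100% = reference inhibitor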; details: P. falciparum 3D7 crude extract, LDH APAD/NBT absorbance; at 2 µM; active compounds read high
[4] = inhibition of 3D7 malaria parasite growth – strain 3D7 (AID 2306);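 note: 0% = DMSO wells and 100% = chloroquine plus artemisinin control wells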; details: P. falciparum 3D7 erythrocytic growth, LDH absorbance, 72 h; at 2 µM; active compounds read high
[5] = target: Calcium-dependent protein kinase 1 (Plasmodium falciparum (isolate 3D7)) (UniProt P62344); assay: PfCDPK1 kinase inhibitors, biochemical, TCAMS library (AID 1159585; cut-off not given, nearly all actives have IC50 up to about 0.98 µM;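 note: inhibitors leave more ATP so luminescence rises with inhibition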); details: recombinant PfCDPK1, Kinase-Glo ATP depletion luminescence
[6] = target: Plasmodium falciparum protein kinase 6 (PK6, PF3D7_1337100) (UniProt Q8IDW1); assay: PfPK6 kinase inhibitors, biochemical, TCAMS library (AID 1159586); details: recombinant PfPK6, Kinase-Glo ATP depletion luminescence
[7] = target: Protein kinase 7 (PK7), Plasmodium falciparum 3D7 (PF3D7_0213400) (UniProt Q7YTF7); assay: inhibition of Plasmodium PK7 catalytic activity – biochemical, TCAMS antimalarial set, Kinase-Glo luminescence (AID 1159587); details: recombinant PfPK7, Kinase-Glo ATP depletion luminescence
[8] = target: Calcium-dependent protein kinase 4 (Plasmodium falciparum (isolate 3D7)) (UniProt Q8IBS5); assay: PfCDPK4 kinase inhibitors, biochemical, TCAMS library (AID 1159588; cut-off not given, nearly all actives have IC50 up to about 0.91 µM); details: recombinant PfCDPK4, Kinase-Glo ATP depletion luminescence
Calcium-dependent protein kinase 4 (Plasmodium falciparum (isolate 3D7)), sequence (Q8IBS5 whole entry, looked up): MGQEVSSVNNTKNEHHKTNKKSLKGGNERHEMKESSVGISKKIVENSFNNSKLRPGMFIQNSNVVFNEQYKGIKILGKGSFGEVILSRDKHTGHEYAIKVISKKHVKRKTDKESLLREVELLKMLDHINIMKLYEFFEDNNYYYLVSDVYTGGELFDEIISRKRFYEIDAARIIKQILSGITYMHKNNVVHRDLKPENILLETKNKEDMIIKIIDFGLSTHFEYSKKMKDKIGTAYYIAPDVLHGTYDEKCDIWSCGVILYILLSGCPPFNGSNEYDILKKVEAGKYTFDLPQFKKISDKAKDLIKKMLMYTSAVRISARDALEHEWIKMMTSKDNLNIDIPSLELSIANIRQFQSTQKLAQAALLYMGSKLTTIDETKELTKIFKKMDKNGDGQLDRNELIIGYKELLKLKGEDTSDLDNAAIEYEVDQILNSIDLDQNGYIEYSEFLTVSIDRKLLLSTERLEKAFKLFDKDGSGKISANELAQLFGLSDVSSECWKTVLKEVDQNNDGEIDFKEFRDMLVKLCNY

Protein kinase 7 (PK7), Plasmodium falciparum 3D7 (PF3D7_0213400), sequence (Q7YTF7 1-343): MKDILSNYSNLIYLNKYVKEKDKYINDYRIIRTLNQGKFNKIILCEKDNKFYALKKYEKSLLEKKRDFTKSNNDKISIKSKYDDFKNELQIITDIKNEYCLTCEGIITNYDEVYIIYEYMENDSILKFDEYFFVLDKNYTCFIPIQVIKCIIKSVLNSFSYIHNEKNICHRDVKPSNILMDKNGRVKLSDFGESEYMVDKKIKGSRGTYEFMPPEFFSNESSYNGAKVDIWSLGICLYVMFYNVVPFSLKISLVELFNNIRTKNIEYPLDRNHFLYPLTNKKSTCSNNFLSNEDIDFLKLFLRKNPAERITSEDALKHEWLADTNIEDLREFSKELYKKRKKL
Plasmodium falciparum protein kinase 6 (PK6, PF3D7_1337100), sequence (Q8IDW1 1-305): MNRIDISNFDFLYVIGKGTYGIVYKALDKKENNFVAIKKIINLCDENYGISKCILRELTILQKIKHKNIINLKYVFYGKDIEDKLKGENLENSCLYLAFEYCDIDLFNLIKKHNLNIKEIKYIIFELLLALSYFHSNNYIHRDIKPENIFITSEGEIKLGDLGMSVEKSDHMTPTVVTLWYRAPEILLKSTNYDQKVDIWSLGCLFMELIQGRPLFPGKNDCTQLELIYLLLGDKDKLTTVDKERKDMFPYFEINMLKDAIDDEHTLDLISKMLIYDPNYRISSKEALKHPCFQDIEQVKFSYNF
L-lactate dehydrogenase (Plasmodium falciparum (isolate CDC / Honduras)), sequence (Q27743 whole entry, looked up): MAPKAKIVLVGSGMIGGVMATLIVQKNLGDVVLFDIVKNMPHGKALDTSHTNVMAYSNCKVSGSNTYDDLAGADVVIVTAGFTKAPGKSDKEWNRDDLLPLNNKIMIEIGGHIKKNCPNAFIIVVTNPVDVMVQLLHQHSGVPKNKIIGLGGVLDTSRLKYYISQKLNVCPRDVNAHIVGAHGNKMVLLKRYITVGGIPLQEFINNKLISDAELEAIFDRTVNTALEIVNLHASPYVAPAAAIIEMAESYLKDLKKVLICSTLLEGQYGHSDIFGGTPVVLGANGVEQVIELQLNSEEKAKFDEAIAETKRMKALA
Calcium-dependent protein kinase 1 (Plasmodium falciparum (isolate 3D7)), sequence (P62344 whole entry, looked up): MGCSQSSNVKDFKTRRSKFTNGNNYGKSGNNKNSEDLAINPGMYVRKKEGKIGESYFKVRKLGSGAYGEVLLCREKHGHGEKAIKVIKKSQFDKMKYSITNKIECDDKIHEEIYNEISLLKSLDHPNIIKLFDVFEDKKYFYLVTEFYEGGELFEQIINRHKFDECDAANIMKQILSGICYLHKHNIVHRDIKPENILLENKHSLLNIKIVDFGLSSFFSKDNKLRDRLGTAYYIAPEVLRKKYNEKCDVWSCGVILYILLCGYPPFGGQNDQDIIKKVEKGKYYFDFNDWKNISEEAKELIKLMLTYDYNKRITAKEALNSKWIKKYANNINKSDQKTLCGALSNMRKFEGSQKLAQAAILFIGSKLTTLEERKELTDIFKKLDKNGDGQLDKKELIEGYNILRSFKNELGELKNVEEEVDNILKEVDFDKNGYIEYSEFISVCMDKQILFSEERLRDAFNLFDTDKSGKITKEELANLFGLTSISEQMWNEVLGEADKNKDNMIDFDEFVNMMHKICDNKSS

CCN(CC)CCN(Cc1ccc(-c2ccc(C(F)(F)F)cc2)cc1)C(=O)Cn1c(CCc2cc(F)cc(F)c2)nc(=O)c2ccccc21
active: growth inhibition [1] 80% | growth inhibition [4] 91%
inactive: inhibition [2] 30% | inhibition [3] 2% | outcome [5] | outcome [6] | outcome [7] | outcome [8]

O=C1CCCN1CCCNCc1ccc(-c2ccc(-c3nc4ccc(F)cc4[nH]3)s2)cc1
active: growth inhibition [1] 91% | growth inhibition [4] 100%
inactive: inhibition [2] 19% | inhibition [3] 0% | outcome [5] | outcome [6] | outcome [7] | outcome [8]

CCc1cn2c3c(cc(C(=O)N[C@@H](Cc4ccccc4)[C@H](O)CNC(C)(C)c4cccc(OC)c4)cc13)N(C)S(=O)(=O)C2
inactive: inhibition [2] 27% | inhibition [3] -5% | outcome [5] | outcome [6] | outcome [7] | outcome [8]
active: growth inhibition [1] 99% | growth inhibition [4] 98%
